18 molecules from PubChem BioAssay (EPA / NIEHS) can be followed below.

Assay [1] can be described thus: NVS_IC_rCaBTZCHL: NovaScreen (NVS) Ion Channel Assay for Calcium Channel, Type L, Benzothiazepine Site (CaBTZCHL) (AID 2283337). The procedure, abridged: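 Test chemicals were added to rat cortical membranes and incubated 1.5 h with a tritiated or iodinated radioligand for the benzothiazepine site. Bound ligand was separated by filtration and counted. Actives from the 25 uM duplicate screen were retested in concentration series.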

Assay [2] has as its system guinea pig Histamine Receptor (H2), gene 100729734. Briefly: NVS_GPCR_gH2: NovaScreen (NVS) G Protein-Coupled Receptor Assay for guinea pig Histamine Receptor (H2) (AID 2283342). The procedure, abridged: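 Guinea pig striatal membrane preparation with specific radioligand; bound counts measured by filtration and scintillation 1 h post-dosing, DMSO as baseline. Chemicals passing a 25 uM duplicate screen were titrated to a 50 uM maximum.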

The subject of a further assay is NCBI gene 100848466. Briefly: NVS_NR_bPR: NovaScreen (NVS) Nuclear Receptor Binding Assay for bovine Progextron Receptor (PR) (AID 2283343).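 Also: actives lower bound radioligand signal below DMSO meaning displacement of the label.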 The procedure, abridged: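 Scintillation counts of bound radioligand were read 18 hours after chemical addition to membranes extracted from bovine uterus. Displacement was scored as loss of signal relative to DMSO controls. Screening began at 25 uM in duplicate.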

Assay [3] has as its target Estrogen receptor (Homo sapiens) (UniProt P03372). Description: OT_ER_ERaERa_1440: Odyssey Thera (OT) 24-hour HEK293T Protein-Complementation Assay for Estrogen Receptor-alpha/-alpha Homodimer (AID 2283349).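 Also: hits raise fluorescence above DMSO for agonists and antagonists alike.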 The procedure, abridged: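 Cells (HEK293T) carrying the fragment-tagged ERα LBD (aa 310-547) pair are treated with chemical for 24 hours. Nuclear and/or cytoplasmic fluorescence is then quantified on a laser scanning cytometer. Activity is scored as signal gain against DMSO.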

Assay [4] shares this target. Briefly: OT_ER_ERaERa_0480: Odyssey Thera (OT) 8-hour HEK293T Protein-Complementation Assay for Estrogen Receptor-alpha/-alpha Homodimer (AID 2283351).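 Also: rise in fluorescence from reassembled reporter fragments on ERα LBD homodimer in nucleus or whole cell.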 The procedure, abridged:
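Cells were treated for 8 hours, then imaged on a laser scanning plate cytometer. Complementation of reporter fragments fused to the human ERα ligand-binding domain (residues 310-547) in HEK293T gave fluorescence, and gain of signal over vehicle was fitted.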

In assay [5] the target is T1, Estrogen receptor (Homo sapiens) + Estrogen receptor beta (Homo sapiens) (UniProt P03372+Q92731). Briefly: OT_ER_ERaERb_0480: Odyssey Thera (OT) 8-hour HEK293T Protein-Complementation Assay for Estrogen Receptor-alpha/-beta Heterodimer (AID 2283352). The procedure, abridged: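 Compound added to HEK293T cells carrying split-reporter-tagged ER-alpha and ER-beta LBDs, incubated 8 hours, then imaged by laser scanning cytometer. Signal rise in nucleus, or nucleus and cytoplasm, over vehicle was fitted in the positive direction.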

Assay [6] addresses T1, Estrogen receptor (Homo sapiens) + Estrogen receptor beta (Homo sapiens). Description: OT_ER_ERaERb_1440: Odyssey Thera (OT) 24-hour HEK293T Protein-Complementation Assay for Estrogen Receptor-alpha/-beta Homodimer (AID 2283356).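 Also: heteromer of ER alpha and ER beta binding domains; hits raise reporter fluorescence and both agonists and antagonists give an increase.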 The procedure, abridged: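 Stable HEK293T PCA line, ERα LBD 310-547 + ERβ LBD 263-489 fused to reporter fragments; 24 h treatment; fluorescence read by laser scanning cytometry; positive fitting direction relative to DMSO.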

In assay [7] the target is human Peroxisome Proliferator-activated Receptor alpha (PPARa), PPARA (gene 5465) (UniProt Q07869). Description: NVS_NR_hPPARa: NovaScreen (NVS) Nuclear Receptor Binding Assay for human Peroxisome Proliferator-activated Receptor alpha (PPARa) (AID 2283359).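 Also: activity means loss of TR-FRET signal versus DMSO baseline.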 The procedure, abridged: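 TR-FRET signal measured at 1 h post-dosing; loss-of-signal versus DMSO negative control taken as activity. Extracted gene-protein, cell-free format. Initial single-point duplicates at 25 uM, then concentration-response retests.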

The target of assay [8] is bovine Estrogen Receptor (ER), ESR1 (gene 407238) (UniProt P49884). Description: NVS_NR_bER: NovaScreen (NVS) Nuclear Receptor Binding Assay for bovine Estrogen Receptor (ER) (AID 2283345).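 Also: actives lower the bound radioligand count which means they displace the ER ligand.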 The procedure, abridged:
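Cell-free radioligand binding with receptor from bovine uterine membranes, read by scintillation counting 18 h after dosing. Loss of specific binding was scored against DMSO; primary screen at 25 uM in duplicate, actives then run as concentration series.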

Assay [9] concerns the target Estrogen receptor (Homo sapiens) (UniProt P03372). Briefly: NVS_NR_hER: NovaScreen (NVS) Nuclear Receptor Binding Assay for human Estrogen Receptor (ER) (AID 2283348). The procedure, abridged:
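MCF7-derived receptor extract, radiolabelled ligand, competitive displacement. Read: scintillation counts at 18 h. DMSO = negative control/baseline. Primary 25 uM duplicate; follow-up concentration–response.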

Assay [10] concerns the target human Constitutive Androstane Receptor (CAR), NR1I3 (gene 9970) (UniProt Q14994). Briefly: NVS_NR_hCAR_Antagonist: NovaScreen (NVS) Nuclear Receptor Binding Assay for human Constitutive Androstane Receptor Antagonism (CAR) (AID 2283344). The procedure, abridged: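 Single 25 uM duplicate primary screen, with concentration-series follow-up on actives. Cell-free binding format run in antagonist mode, TR-FRET signal taken 1 h post-dose; activity is signal loss relative to DMSO.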

Assay [11] has as its target rat Glycine Receptor, Strychnine-sensitive (GlyRStrySens), Glra1 (gene 25674) (UniProt P07727). Briefly: NVS_LGIC_rGlyRStrySens: NovaScreen (NVS) Ligand-Gated Ion Channel Assay for rat Glycine Receptor, Strychnine-sensitive (GlyRStrySens) (AID 2283341). The procedure, abridged:
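Radioligand displacement on rat spinal cord membranes, 1 hr, filter scintillation read-out. Single-concentration duplicate screen at 25 uM; chemicals meeting threshold (e.g., 30% inhibition) rerun in concentration-response up to 50 uM. Loss of binding fitted versus DMSO.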

The target in assay [12] is chimpanzee Androgen Receptor (AR), AR (gene 747460) (UniProt O97775). Description: NVS_NR_cAR: NovaScreen (NVS) Nuclear Receptor Binding Assay for chimpanzee Androgen Receptor (AR) (AID 2283346).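 Also: radioligand displacement from AR measured by scintillation counting in a cell-free assay.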 The procedure, abridged:
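Radioligand binding to chimpanzee AR expressed in Sf9/Sf21 cells, cell-free, measured 72 h after dosing by lysate-based scintillation counting. Loss of signal vs DMSO; initial duplicate screen at 25 uM, actives retested in concentration series.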

The target in assay [13] is Estrogen receptor beta (Homo sapiens) (UniProt Q92731). Briefly: OT_ER_ERbERb_0480: Odyssey Thera (OT) 8-hour HEK293T Protein-Complementation Assay for Estrogen Receptor-beta/-beta Homodimer (AID 2283357).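 Also: active means signal gain over DMSO baseline.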 The procedure, abridged: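 Homodimerization of ER-beta LBD measured by protein-fragment complementation in HEK293T; 8 h dosing; fixed, Draq5 counterstain; fluorescence intensity gain over DMSO baseline, positive fitting direction; laser scanning cytometry.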

For assay [14], the target named is rat Glutamate, MK-801 Agonist Site (GluNMDA_MK801), Grin1 (gene 24408) (UniProt P35439). Description: NVS_LGIC_rGluNMDA_MK801_Agonist: NovaScreen (NVS) Ligand-Gated Ion Channel Assay for rat Glutamate, MK-801 Agonist Site (GluNMDA_MK801) (AID 2283340). The procedure, abridged: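 Rat forebrain membrane preparation; MK-801-site radioligand binding read by filtration and scintillation after 1.5 h. Single-point 25 uM duplicate screen, followed by singleton concentration series to 50 uM max; DMSO baseline.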

The target of assay [15] is Androgen Receptor/SRC-1 Co-activator, AR (gene 367) (UniProt P10275). Description: OT_AR_ARSRC1_0960: Odyssey Thera (OT) 16-hour HEK293T Protein-Complementation Assay for Androgen Receptor/SRC-1 Co-activator (AID 2283353).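 Also: actives raise the signal above DMSO so potency reflects increased AR and SRC-1 complex.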 The procedure, abridged:
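Stable HEK293T line carries AR and SRC-1 each linked to a Venus fragment; chemicals are applied for 16 h, cells imaged at two wavelengths, and the 488 nm nucleus/cytoplasm ratio is taken as the signal, rising relative to DMSO.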

For assay [16] the target is unchanged. Briefly: OT_AR_ARSRC1_0480: Odyssey Thera (OT) 8-hour HEK293T Protein-Complementation Assay for Androgen Receptor/SRC-1 Co-activator (AID 2283354).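 Also: hits raise the complementation signal above DMSO so AC50 marks enhancers.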 The procedure, abridged: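 Split-Venus PCA, stable HEK293T, AR/SRC-1 fusions; 8 h exposure. Readout: 488nm N/C fluorescence ratio, ≥400 cells/image; fitted upward vs DMSO baseline.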
Assay [17] addresses Retinoic acid receptor alpha (Homo sapiens) (UniProt P10276). Description: NVS_NR_hRAR_Antagonist: NovaScreen (NVS) Nuclear Receptor Binding Assay for human Retinoic Acid Alpha Receptor Antagonism (RAR) (AID 2283358). The procedure, abridged: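 Read-out: time-resolved FRET binding signal, 2 h post-dose, cell-free extracted protein. Antagonism scored as signal loss versus DMSO negative control. Primary single-concentration screen at 25 uM in duplicate; concentration series for actives.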

Assay [18] deals with bovine Gamma-Aminobutyric Acid Type A Receptor Agonist (GABAR Agonist), GABRA1 (gene 780973) (UniProt P08219). Description: NVS_LGIC_bGABAR_Agonist: NovaScreen (NVS) Ligand-Gated Ion Channel Assay for bovine Gamma-Aminobutyric Acid Type A Receptor Agonist (GABAR Agonist) (AID 2283338). The procedure, abridged: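 Radioligand binding to bovine cerebellar membranes in agonist format, read by filter-based scintillation counting after 1 h. Primary screen in duplicate at 25 uM, with actives followed in concentration series. Gain of signal versus DMSO.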

Records with an inconclusive call do not appear. Activity calls are given as the source filed them. The calls were made as follows: active = hit-call score of the fitted dose curve at least 0.9, where 1 is the maximum; inconclusive = response in the unintended direction; inactive = score below 0.9.

Sequence of human Peroxisome Proliferator-activated Receptor alpha (PPARa), PPARA (gene 5465) (Q07869 whole entry, looked up): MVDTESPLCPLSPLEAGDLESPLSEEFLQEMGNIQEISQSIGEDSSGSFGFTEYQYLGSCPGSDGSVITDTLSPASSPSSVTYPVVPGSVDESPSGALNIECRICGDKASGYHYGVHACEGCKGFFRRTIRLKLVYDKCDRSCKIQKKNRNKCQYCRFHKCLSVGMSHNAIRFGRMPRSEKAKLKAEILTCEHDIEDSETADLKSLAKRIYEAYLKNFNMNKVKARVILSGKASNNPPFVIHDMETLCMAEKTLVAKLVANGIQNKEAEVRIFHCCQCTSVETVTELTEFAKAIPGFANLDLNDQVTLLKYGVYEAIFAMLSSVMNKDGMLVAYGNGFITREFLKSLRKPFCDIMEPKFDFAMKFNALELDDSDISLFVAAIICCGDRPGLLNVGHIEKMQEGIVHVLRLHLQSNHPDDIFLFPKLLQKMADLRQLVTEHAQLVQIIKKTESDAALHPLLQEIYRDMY
Sequence of Estrogen receptor beta (Homo sapiens) (Q92731 whole entry, looked up, the tested form may be a part): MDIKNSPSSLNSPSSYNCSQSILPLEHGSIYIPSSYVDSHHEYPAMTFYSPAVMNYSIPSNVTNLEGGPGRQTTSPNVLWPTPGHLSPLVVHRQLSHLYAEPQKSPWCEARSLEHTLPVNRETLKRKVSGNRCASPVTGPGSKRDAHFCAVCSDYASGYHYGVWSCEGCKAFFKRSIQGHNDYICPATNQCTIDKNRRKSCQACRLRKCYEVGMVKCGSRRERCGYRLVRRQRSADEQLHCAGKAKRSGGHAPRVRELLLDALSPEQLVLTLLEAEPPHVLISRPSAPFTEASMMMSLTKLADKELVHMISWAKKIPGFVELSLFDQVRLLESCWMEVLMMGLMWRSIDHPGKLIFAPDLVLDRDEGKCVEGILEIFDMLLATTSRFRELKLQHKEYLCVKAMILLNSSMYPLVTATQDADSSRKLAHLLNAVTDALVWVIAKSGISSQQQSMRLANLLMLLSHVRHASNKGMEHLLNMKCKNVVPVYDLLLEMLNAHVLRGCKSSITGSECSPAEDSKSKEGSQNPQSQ
Sequence of chimpanzee Androgen Receptor (AR), AR (gene 747460) (O97775 whole entry, looked up): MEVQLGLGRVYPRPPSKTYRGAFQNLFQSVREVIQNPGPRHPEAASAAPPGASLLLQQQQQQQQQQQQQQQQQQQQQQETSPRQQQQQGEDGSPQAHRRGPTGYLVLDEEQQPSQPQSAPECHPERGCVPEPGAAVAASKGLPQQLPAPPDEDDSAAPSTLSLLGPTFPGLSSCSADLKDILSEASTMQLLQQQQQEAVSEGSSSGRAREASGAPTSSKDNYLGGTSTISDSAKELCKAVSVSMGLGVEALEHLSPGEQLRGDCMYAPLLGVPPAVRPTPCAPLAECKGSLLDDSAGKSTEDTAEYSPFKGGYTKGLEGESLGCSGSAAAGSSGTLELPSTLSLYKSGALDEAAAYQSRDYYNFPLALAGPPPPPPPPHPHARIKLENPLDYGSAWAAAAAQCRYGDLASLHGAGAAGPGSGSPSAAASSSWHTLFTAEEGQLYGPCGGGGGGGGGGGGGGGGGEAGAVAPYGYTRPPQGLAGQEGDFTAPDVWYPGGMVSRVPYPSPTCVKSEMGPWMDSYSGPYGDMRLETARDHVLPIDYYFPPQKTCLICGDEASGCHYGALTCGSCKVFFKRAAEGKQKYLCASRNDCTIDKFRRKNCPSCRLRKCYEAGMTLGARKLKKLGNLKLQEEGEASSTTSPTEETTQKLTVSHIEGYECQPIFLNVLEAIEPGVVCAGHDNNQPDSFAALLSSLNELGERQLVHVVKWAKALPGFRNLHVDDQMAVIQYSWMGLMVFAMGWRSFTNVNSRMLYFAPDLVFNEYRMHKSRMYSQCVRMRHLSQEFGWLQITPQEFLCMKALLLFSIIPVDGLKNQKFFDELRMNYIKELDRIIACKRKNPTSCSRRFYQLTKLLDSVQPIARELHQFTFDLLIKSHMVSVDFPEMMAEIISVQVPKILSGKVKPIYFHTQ
Sequence of Androgen Receptor/SRC-1 Co-activator, AR (gene 367) (P10275 whole entry, looked up, the tested form may be a part): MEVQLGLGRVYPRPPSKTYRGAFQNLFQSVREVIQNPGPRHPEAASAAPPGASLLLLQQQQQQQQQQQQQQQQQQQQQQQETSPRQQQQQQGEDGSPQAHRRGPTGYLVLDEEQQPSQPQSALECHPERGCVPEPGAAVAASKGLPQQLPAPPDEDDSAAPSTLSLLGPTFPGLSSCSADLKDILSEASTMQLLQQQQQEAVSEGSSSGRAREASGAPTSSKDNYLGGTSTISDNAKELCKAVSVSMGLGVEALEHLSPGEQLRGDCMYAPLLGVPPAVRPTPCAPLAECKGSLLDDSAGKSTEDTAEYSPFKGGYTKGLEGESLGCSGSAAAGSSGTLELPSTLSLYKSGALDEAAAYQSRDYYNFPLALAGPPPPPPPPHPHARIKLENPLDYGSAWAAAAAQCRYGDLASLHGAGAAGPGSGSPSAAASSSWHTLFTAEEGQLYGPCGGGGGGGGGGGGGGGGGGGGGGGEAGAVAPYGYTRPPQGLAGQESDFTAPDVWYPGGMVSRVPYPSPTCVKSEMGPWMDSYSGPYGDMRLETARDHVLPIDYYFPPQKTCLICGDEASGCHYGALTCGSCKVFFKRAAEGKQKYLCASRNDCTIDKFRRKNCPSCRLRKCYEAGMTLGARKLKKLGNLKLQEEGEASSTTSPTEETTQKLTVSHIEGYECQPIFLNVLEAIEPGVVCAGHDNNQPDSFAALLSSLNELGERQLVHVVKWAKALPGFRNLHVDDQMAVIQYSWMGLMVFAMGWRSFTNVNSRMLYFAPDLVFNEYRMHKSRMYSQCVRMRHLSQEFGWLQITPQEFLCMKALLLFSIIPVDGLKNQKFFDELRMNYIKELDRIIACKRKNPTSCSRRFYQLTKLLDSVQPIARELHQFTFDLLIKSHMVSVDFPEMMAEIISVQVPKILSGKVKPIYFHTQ
Sequence of bovine Estrogen Receptor (ER), ESR1 (gene 407238) (P49884 whole entry, looked up): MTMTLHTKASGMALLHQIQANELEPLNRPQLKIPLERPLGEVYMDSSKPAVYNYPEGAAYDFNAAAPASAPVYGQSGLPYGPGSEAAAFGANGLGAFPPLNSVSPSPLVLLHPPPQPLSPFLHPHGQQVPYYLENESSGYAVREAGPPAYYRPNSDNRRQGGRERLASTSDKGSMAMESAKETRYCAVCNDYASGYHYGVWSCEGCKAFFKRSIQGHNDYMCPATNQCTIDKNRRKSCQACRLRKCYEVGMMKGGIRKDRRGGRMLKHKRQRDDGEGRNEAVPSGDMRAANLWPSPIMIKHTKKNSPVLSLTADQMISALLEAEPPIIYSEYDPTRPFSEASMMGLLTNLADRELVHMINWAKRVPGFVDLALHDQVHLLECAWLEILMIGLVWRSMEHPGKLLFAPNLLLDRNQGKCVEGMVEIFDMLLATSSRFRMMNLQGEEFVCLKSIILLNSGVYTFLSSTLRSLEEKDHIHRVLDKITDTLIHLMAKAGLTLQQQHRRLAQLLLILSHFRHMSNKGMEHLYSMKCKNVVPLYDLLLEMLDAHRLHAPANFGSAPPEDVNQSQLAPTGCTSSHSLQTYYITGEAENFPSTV
Sequence of human Constitutive Androstane Receptor (CAR), NR1I3 (gene 9970) (Q14994 whole entry, looked up): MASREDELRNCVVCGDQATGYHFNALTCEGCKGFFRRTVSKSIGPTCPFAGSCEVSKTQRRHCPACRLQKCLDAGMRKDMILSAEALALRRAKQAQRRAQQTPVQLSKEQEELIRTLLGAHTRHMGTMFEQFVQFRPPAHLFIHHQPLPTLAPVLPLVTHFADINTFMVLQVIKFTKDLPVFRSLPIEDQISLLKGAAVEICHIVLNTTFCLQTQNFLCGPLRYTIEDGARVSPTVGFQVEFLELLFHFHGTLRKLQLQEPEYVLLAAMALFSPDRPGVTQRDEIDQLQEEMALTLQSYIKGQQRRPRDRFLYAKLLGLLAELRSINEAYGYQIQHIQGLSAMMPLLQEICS
T1 sequence (P03372 whole entry, looked up): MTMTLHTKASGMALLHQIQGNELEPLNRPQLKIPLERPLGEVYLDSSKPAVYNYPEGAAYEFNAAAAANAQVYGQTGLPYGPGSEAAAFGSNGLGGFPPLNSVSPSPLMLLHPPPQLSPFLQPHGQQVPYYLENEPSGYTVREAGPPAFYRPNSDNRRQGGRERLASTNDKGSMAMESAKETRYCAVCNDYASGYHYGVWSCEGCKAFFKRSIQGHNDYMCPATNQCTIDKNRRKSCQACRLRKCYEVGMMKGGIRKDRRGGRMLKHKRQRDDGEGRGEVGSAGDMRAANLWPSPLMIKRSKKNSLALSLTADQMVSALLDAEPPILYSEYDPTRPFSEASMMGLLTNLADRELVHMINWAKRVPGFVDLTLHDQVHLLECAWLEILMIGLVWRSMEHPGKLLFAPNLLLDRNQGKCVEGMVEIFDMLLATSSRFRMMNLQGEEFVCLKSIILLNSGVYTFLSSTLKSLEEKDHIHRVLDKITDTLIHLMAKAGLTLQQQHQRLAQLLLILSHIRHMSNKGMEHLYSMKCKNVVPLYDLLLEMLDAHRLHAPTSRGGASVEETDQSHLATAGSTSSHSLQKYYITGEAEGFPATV
T1 sequence (Q92731 whole entry, looked up): as the sequence (Q92731 whole entry, looked up, the tested form may be a part) above

For `Cc1nccn1-c1ccc(Sc2cccc(C3(C(N)=O)CCOCC3)c2)cc1`, the outcome in [1], in assay [2], in assay [3], in assay [4], in assay [5] and in [7] was inactive. The AC50 in the assay with NCBI gene 100848466 was 7.1 µM (active); in assay [6], 20.9 µM (active).

Regarding `COS(C)(=O)=O`, the molecule was called inactive in assay [8], in [9], in assay [3] and in [4].

Turning to `O=C(O)c1ccc2c(c1)nc(C(=O)NC1CCN(C3CC3)CC1)n2Cc1cc(-c2ccc(Cl)s2)on1`, the molecule was classed as inactive in assay [10], in assay [3], in [4], in assay [5], in [6] and in assay [7].

`CCCC(CCC)C(=O)O`: the molecule was called inactive in assay [9], in assay [3] and in [4].

Take `Nc1ccn([C@@H]2O[C@H](CO)[C@@H](O)[C@@H]2O)c(=O)n1`: the AC50 in assay [9] is 22.5 µM (active). For the same molecule, the molecule was classed as inactive in [3] and in assay [4].

As to `CCCCCCCC1CCC(=O)O1` (stereo not drawn), the outcome in assay [11], in assay [3], in assay [4], in assay [5] and in [6] was inactive.

Regarding `CCCCCCCCCC`, the call in assay [8], in assay [3], in [4], in assay [5] and in [6] was inactive.

With `O=C(O)c1cccc(C[C@@H]2COc3ccc(OCc4nc5cc(F)ccc5s4)cc3[C@@H]2O)c1`, the molecule was classed as inactive in assay [8], in assay [3], in assay [4], in [6], in assay [13] and in assay [7]. Besides, the AC50 in assay [12] is 20.8 µM (active).

`c1ccc(C(O[C@@H]2CCCN(CCc3ccc4c(c3)OCO4)C2)c2ccccc2)cc1`: the AC50 was 0.428 µM (active) in [1]; 0.337 µM (active) in [2]; 68.3 µM (active) in assay [3]; 31.5 µM (active) in assay [5]; 62.5 µM (active) in [6]. Besides, the outcome in assay [14], in [8], in [12], in assay [9], in [4] and in assay [13] was inactive.

Consider `Cc1nc(-c2ccccn2)ncc1C(=O)Nn1cc(C)c2cc(F)ccc21`, for which the molecule was classed as inactive in assay [10], in [3], in [4], in [5], in assay [15] and in assay [16]. Further, the outcome in assay [6] and in [17] was inactive.

As for `O=c1[nH]cnc2c1ncn2[C@H]1CC[C@@H](CO)O1`, the result in assay [10], in assay [3] and in assay [4] was inactive.

For `CC(=O)c1ccccc1`, the result in assay [18], in assay [3] and in assay [4] was inactive.

Take `Cc1cccc(O)c1C`: the result in assay [8], in [9], in assay [3], in [4], in [5] and in [6] was inactive. Further, the outcome in assay [13] was inactive.

For `OCC(CO)(CO)CO`, the outcome in [8], in [3], in assay [4], in assay [5], in [6] and in assay [13] was inactive. Also, the half-maximal activity concentration (AC50) in assay [9] was 3.49 µM (active).

On to `c1ccc2c(c1)-c1cccc3c1c-2cc1ccccc13`, for which the result in [12], in [3], in assay [4], in assay [5] and in assay [6] was inactive.

Turning to `CCc1ccc(O)c(C(C)(C)C)c1`, the call in assay [18], in [9], in [3], in assay [4], in assay [5] and in assay [6] was inactive. For the same molecule, in assay [7], the molecule was called inactive.

Take `COc1cc(C(C)C)c2c(c1)S(=O)(=O)N(COc1cc(=O)n3cccc(OCCN4CCCCC4)c3n1)C2=O`: the AC50 in [1] is 3.14 µM (active); in assay [2], 3.13 µM (active); in assay [15], 10.6 µM (active); in assay [16], 18.1 µM (active). Further, the molecule was called inactive in assay [9], in assay [3], in assay [4], in assay [17] and in assay [7].

`Cc1ncc([C@@H](CCCCCCc2ccc3c(n2)NCCC3)CC(=O)O)cn1`: the half-maximal activity concentration (AC50) in assay [2] is 25 µM (active). Moreover, the call in assay [3], in [4], in assay [5], in [6], in assay [13] and in assay [7] was inactive.

One may read the AC50 as the concentration at which the activity in the assay is half-maximal.
